Source: PubChem BioAssay
LMP1 NFkB inh = EBV LMP1-driven NF-kappaB luciferase reporter inhibitors, primary screen, cell-based, luminescence, single point | LMP1-induced NF-kappaB luciferase reporter cells | hit rate 0.69% among 350,000 | inhibition, % at 12.5 µM; in the data active = inhibition above about 41%
KKLEB tox = cytotoxicity in KKLEB CF airway cells, primary screen, cytotoxicity control for CF NF-kB inhibitor project, cell-based, uHTS, fluorescence assay plates | KKLEB CF airway cells viability, ATPlite luminescence, overnight; hits give low values; cells stimulated with P. aeruginosa culture filtrate | activity change (cytotoxicity), % at 5 µM | hit rate 0.36% among 360,000;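 active = corrected activity change at or below -50% at 5 µM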
Shn3 3UTR inh = reduction of Shn3 3'UTR firefly luciferase signal, primary screen, Schnurri-3 inhibitor project, cell-based, Clone20 osteoblasts, set 2 | Clone20 osteoblast Shn3 3'UTR firefly luciferase, 24 h | inhibition, % at 12.5 µM | hit rate 0.52% among 360,000;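 active = mean inhibition of at least 75% with every replicate also reaching 75%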
CF NFkB block = inhibitors of PAF-induced NF-kB signaling, primary screen, cell-based, GFP fluorescence, uHTS; inhibition, % at 5 µM; KKLEB NF-kB-GFP reporter, GFP fluorescence overnight; AID 588850, 2011; hit rate 0.86% among 360,000;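 active = at least 50% inhibition at 5 µM, scaled per plate between neutral and stimulator controls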;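 note: PAF is a Pseudomonas aeruginosa culture filtrate used as stimulus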
HIF-2a block = HIF-2a reporter inhibitors, primary screen, luminescence, 786-0 RCC cells; hit rate 0.72% among 360,000; 786-0 RCC cells HIF-2a reporter, luciferase luminescence, overnight; AID 624352, 2012; inhibition, % at 18.8 µM;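 active = inhibition of the luminescence signal of 40% or more relative to plate controls, in a single-dose primary screen at 18.75 µM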
Peg3 promoter = Peg3 promoter-driven luciferase inhibitors, primary screen, cell-based, HeLa, luciferase luminescence; HeLa PEG-Prom luciferase reporter, overnight; inhibition, % at 20 µM; hit rate 1.7% among 360,000; AID 588405, 2011;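 active = inhibition of at least 50% at 20 µM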
Large screens that a line does not name were inactive. The list is not random: actives were taken first. Their share in the collection is about 2.9%.

COc1cc(/C=C/C(=O)O[C@H]2[C@H](O[C@@H]3O[C@@H](C)[C@H](O)[C@@H](O)[C@H]3O)[C@@H](O)[C@H](OCCc3ccc(O)c(OC)c3)O[C@@H]2CO)ccc1O	none
COc1cc(CN2CC(=O)N(c3ccc(C)c(Cl)c3)C2=S)cc(OC)c1OC	none
COc1ccc(/C=C2\SC(=S)N(CCC(=O)NC3C=CS(=O)(=O)C3)C2=O)cc1 (stereo unspecified)	HIF-2a block 75
CN(CC(=O)Nc1cccc(F)c1)C(=O)C1CCN(S(=O)(=O)c2ccc3c(c2)OCCO3)CC1	none
COC(=O)c1cn(NC(=O)C2CCC(C)CC2)c(=O)c2ccccc12 (stereo unspecified)	none
COc1ccc2c(c1)c(CC(=O)Nc1nnc(C3CC3)s1)c(C)n2C(=O)c1ccc(Cl)cc1	LMP1 NFkB inh 48
CCOc1ccc(NC(=O)Cc2ccc(S(=O)(=O)N3CCOCC3)s2)cc1OCC	none
COc1cccc(CNC(=O)C2=Cc3cccc(OC)c3OC2)c1	Peg3 promoter 58
CC(C)(C)c1cc[n+](C2=C([O-])c3ccccc3C(=O)/C2=N\S(=O)(=O)c2cccs2)cc1	CF NFkB block 75, Peg3 promoter 57 (no result: LMP1 NFkB inh)
Cc1cc2c(c(=O)n1Cc1cccnc1)C(c1cccs1)C(C#N)=C(N)O2 (stereo unspecified)	none
COc1ccccc1Nc1nc(NCC(C)C)nc(N)c1[N+](=O)[O-]	CF NFkB block 55
COc1ccc(N(CC(=O)Nc2ccccc2C(=O)N2CCCC2)S(=O)(=O)c2ccccc2)cc1	LMP1 NFkB inh 63
Cn1nnnc1Sc1ncnc2scc(-c3ccccc3)c12	HIF-2a block 60
COC(=O)c1ccccc1NC(=O)NCc1ccc2c(c1)OCO2	none
COc1ccc(CC(N)c2csc(NC(=O)c3cccc(OC(F)(F)F)c3)n2)cc1 (stereo unspecified)	Peg3 promoter 94 (no result: LMP1 NFkB inh)
Cc1c(N/N=C(\C#N)C(=O)c2ccc(Cl)cc2)c(=O)n(-c2ccccc2)n1C	Shn3 3UTR inh 90
COc1ccc(Cc2nnc(NC(=O)c3c(-c4ccccc4)noc3C)s2)cc1	LMP1 NFkB inh 52.7
Cc1cc2oc(C(=O)Nc3cccnc3)c(C)c2cc1C	none
CCc1ccc2cccc3c2c1N=CN3C	none
CC(=O)OCC(=O)[C@@]1(O)CC[C@H]2[C@@H]3CCC4=CC(=O)C=C[C@]4(C)[C@@]3(Cl)[C@@H](Cl)C[C@@]21C	CF NFkB block 65
Cc1ccccc1C(=O)N[C@H](C(=O)OCC(=O)c1ccc[nH]1)C(C)C	none
COc1ccc(CC(N)c2csc(NC(=O)c3ccccc3)n2)cc1 (stereo unspecified)	none (no result: LMP1 NFkB inh)
C[C@H](NC(=O)c1ncn2c1c(=O)[nH]c1ccc(Br)cc12)c1ccccc1	Peg3 promoter 100.3
CC1(C)C2CCC1(C)C(OCC[N+](C)(C)CC(=O)OC1CCCCC1)C2 (stereo unspecified)	LMP1 NFkB inh 68.3
COC(=O)c1c(NC(=O)C(=O)N2CCCC2)sc2c1CC(C)(C)OC2	none
CCOC(=O)CSc1nnc(-c2c[nH]c3ccccc23)n1CC	none
COc1cccc2c(C)nc(Nc3nc(CSc4nnc(C)s4)cc(=O)[nH]3)nc12	Peg3 promoter 76
c1ccc(-c2nnc(N3CCCC3)nc2-c2ccccc2)cc1	none
O=C(Nc1ccc(Cl)cc1)Nc1cc([N+](=O)[O-])ccc1F	none
CCCCNC(=O)CCn1c(=O)c2ccccc2n(Cc2ccc(F)cc2)c1=O	none
CCOC(=O)C1=C(C)NC(C)=C(C(=O)OCC)C1C(=O)OCC(=O)NCc1ccco1	Shn3 3UTR inh 96
COc1ccc(-c2n(CC(=O)OC3CC(C)CCC3C(C)C)c3ccccc3[n+]2C)cc1 (stereo unspecified)	KKLEB tox -53.8, Shn3 3UTR inh 91.7, CF NFkB block 59.6, Peg3 promoter 77.4
Cc1ccc2c(c1)c1c(n2CC(O)Cn2ccnc2C)C(=O)CCC1 (stereo unspecified)	none
O=C(COC(=O)c1ccc(S(=O)(=O)NCc2ccco2)cc1)Nc1ccc(Cl)cn1	LMP1 NFkB inh 59
CCn1c(CC(=O)Nc2ccc(F)cc2)nnc1SCC(=O)Nc1nncs1	none
Nc1cccc(-c2c[nH]c3ncc(-c4cccnc4)cc23)c1	CF NFkB block 80
O=C(c1ccccc1)c1ccc(OCC(O)CNCc2cccc(Cl)c2)cc1 (stereo unspecified)	none
CC1(C)Oc2ccc3ccc(=O)oc3c2C[C@H]1O[C@@H]1O[C@H](CO)[C@@H](O)[C@H](O)[C@H]1O	none
COc1ccc(-n2c(SCC(=O)Nc3cc(C)on3)nc3c(c2=O)SCC3)cc1	LMP1 NFkB inh 83
CN(CC(=O)Nc1ccc(F)c(F)c1F)C(=O)c1cc(S(=O)(=O)N(C)C)ccc1N1CCCC1	none
O=C(NCC1CCCO1)C(c1cccs1)N(Cc1ccccc1Cl)C(=O)c1ccc(-c2ccccc2)[nH]1 (stereo unspecified)	Peg3 promoter 80
N/C(=N\OC(=O)c1ccc(Cl)c([N+](=O)[O-])c1)c1ccccc1	Peg3 promoter 75
O=C(Nc1cccc(-c2nc3ccccc3[nH]2)c1)c1cccc(NC(=O)c2ccco2)c1	KKLEB tox -59, Peg3 promoter 104
S=C(NCCN1CCOCC1)N/N=C/c1cccs1	none
Cc1nnnn1/C(=C\c1ccccc1)C(=O)OCC(=O)N(C)C1CCS(=O)(=O)C1 (stereo unspecified)	none
CN(C)CCNC(=O)c1ccc(COc2ccc(Cl)cc2Cl)cc1	Peg3 promoter 53.6
Cc1cc(O)c(C)c(O)c1/C=N/NC(=O)c1cccnc1	none
O=C(c1cc(-c2ccccc2)nc2ccccc12)N1CCCC1	none
C#CCOCCOCCOCCNc1nc(N2CCN(C(=O)CCCCCCCCCCNC(=O)[C@H](CCCCN)n3cc(C)nn3)CC2)nc(N2CCN(C(=O)CCCCCCCCCCNC(=O)[C@@H]([C@H](C)O)n3cc(C)nn3)CC2)n1	Peg3 promoter 50
COCC(=O)Nc1ncc(S(=O)(=O)c2ccc([N+](=O)[O-])cc2)s1	none
CN1CCN(S(=O)(=O)c2ccc3c(c2)NC(=O)C2CCCN32)CC1 (stereo unspecified)	none
CN(CCNC(=O)c1c[nH]c2c1ccc1ccccc12)CCNC(=O)c1c[nH]c2c1ccc1ccccc12	Peg3 promoter 97
CC(C)C[C@H]1CNC(=S)N1CC1CCN(CC2CCCC2)CC1	none
Fc1ccc(C2CC(c3ccc(F)cc3)n3ncnc3N2)cc1 (stereo unspecified)	none
